The list is not random: actives were taken first. Their share in the collection is about 3.8%.
rRNA inh HTS = inhibitors of bacterial rRNA selective over humanized ribosomes | actives 1.6% (n = 350,000) | GFP signal change (wild-type ribosome), % (no concentration beside the values) | AID 720706 | E. coli WT GFP vs humanized-ribosome RFP mutants, fluorescence, 24 h; hits give low values; DMSO median 0, no signal -100;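 active = significant combined selectivity score with lowered wild-type GFP, culture density cut under 30%, mutant RFP and density less affected; inactive = any of these conditions unmet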
FGF22 binding = binders of recombinant human FGF22 by thermal shift. actives 1.5% (n = 340,000). activity (Tm shift, normalised), % at 9.99 µM. SYPRO orange fluorescence; percent of sucrose octasulfate shift, DMSO zero;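 active = mean Tm shift, scaled 0 neutral to 100 positive control, at about 1.3% or above, every replicate too, limit read from the data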
ADAM10 inh = inhibitors of human ADAM10; inhibition, % at 7 µM; recombinant ADAM10, EDANS/DABCYL FRET peptide cleavage, 3 h; actives 0.62% (n = 370,000); AID 720582; O14672;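 active = inhibition above a per-campaign cutoff equal to the mean of compounds falling between control-based bounds plus 3 SD, cut at about 20% in these data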;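 also: 0% = DMSO wells while the 100% control is not disclosed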
KLK7 zymogen act = activators of human kallikrein-7 zymogen | P49862 | purified proKLK7, EDANS-DABCYL substrate fluorescence; 100% is mature enzyme control, 0% vehicle | activation, % at 7 µM | actives 0.9% (n = 370,000) | AID 652039;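 active = activation above the mean of all tested compounds plus 3 SD, computed per campaign excluding outliers beyond control limits, cut at about 13% in these data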
ADAM17 inh = ADAM17 inhibition, QFRET primary screen | recombinant ADAM17, EDANS/DABCYL FRET peptide cleavage | actives 0.83% (n = 370,000) | AID 720648 | inhibition, % at 6.95 µM;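 active = inhibition above the mean of compounds lying between control limits plus 3 SD, set per campaign, cut at about 8.5% in these data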;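 also: 0% = DMSO-only wells as the low control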
Target sequence (P78536 215-824 limits assumed): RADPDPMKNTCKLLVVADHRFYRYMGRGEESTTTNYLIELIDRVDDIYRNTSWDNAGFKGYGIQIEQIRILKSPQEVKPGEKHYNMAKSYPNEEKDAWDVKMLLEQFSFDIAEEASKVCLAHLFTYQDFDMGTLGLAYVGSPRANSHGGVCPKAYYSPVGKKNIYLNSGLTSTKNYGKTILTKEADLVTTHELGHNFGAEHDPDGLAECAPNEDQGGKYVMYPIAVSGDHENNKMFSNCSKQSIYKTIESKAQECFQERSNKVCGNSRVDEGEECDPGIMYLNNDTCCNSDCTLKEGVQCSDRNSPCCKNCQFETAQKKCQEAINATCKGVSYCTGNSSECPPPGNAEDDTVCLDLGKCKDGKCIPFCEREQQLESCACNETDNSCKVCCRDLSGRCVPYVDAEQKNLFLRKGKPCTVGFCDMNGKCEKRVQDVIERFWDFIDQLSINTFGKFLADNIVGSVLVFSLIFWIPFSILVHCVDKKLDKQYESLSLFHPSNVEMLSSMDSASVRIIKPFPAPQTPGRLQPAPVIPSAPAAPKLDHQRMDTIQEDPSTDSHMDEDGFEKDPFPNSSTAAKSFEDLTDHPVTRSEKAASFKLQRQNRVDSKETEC
proKLK7 act conf = confirmation of human kallikrein-7 zymogen activators; shares compounds with KLK7 zymogen act; purified proKLK7, EDANS-DABCYL substrate fluorescence; scaled: vehicle 0, mature enzyme 100; activation, % at 7 µM; actives 68% (n = 3,200); AID 686949;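 active = activation, as change over the incubation, above the mean of all tested compounds plus 3 SD, cut at about 13% in these data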
EDANS-DABCYL int = fluorescence interference counter-screen for KLK7 activators. actives 80% (n = 3,200). shares compounds with KLK7 zymogen act. AID 686952. activation, % at 7 µM. EDANS-DABCYL substrate fluorescence interference, no enzyme, 4 h; solvent 0%, active enzyme control 100%;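 active = activation above the all-compound mean plus 3 SD, ignoring values outside control-based bounds, cut at about 4.8% in these data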;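 also: value is the 4 h activation minus the activation read at time zero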
* marks the source's active call; other numbers are inactive results; i = inactive; / = no result shown.

SMILES | rRNA inh HTS | FGF22 binding | ADAM10 inh | KLK7 zymogen act | ADAM17 inh | proKLK7 act conf | EDANS-DABCYL int
Cc1ccc2c(c1)c1c(n2CC(O)Cn2ccnc2C)C(=O)CCC1 (stereo unspecified) | / | / | -234 | 17* | -74 | 9 | 15*
COc1ccc(OC)c(/C=N/NC(=O)c2ccncc2)c1 | 10 | 0 | -15 | 41* | -6 | 41* | 39*
COCC(=O)Nc1ccc2c(c1)[C@H]1C[C@H](CC(=O)NCc3cc(F)ccc3F)O[C@H](CO)[C@H]1O2 | -2 | 0 | / | / | / | / | /
CCCN1C(=O)c2ccccc2NC1c1cc(OC)c(OC)c(OC)c1 (stereo unspecified) | / | / | i | 16* | -341 | 11 | 16*
O=C(O)c1cc(-c2ccccc2)nc2nc(N3CCCCC3)sc12 | -1 | / | i | 16* | i | 44* | 41*
CN1CCN(C(=O)c2cc3c(=O)n4ccccc4nc3s2)CC1 | 2 | 0 | i | 48* | i | 70* | 71*
COc1ccccc1C(=O)NCCC(=O)Nc1ccc(S(=O)(=O)N2C(C)CCCC2C)cc1 (stereo unspecified) | -11 | -1 | 0 | 0 | 4 | / | /
COC(=O)C[C@H]1C[C@@H]2c3cc(NS(=O)(=O)c4ccc(OC)cc4)ccc3O[C@@H]2[C@@H](CO)O1 | -2 | 0 | / | / | / | / | /
CCOCC(=O)Nc1ccc(-c2cn3cccnc3n2)cc1 | / | / | i | 39* | i | 67* | 79*
COc1ccc2c3c([nH]c2c1)[C@@H](CO)N(CC1CCOCC1)CC31CN(CC2CCOCC2)C1 | 4 | 0 | / | / | / | / | /
COc1ccc2c3c(n(C)c2c1)[C@@H](CO)N(C(=O)NC(C)C)CC31CCN(CC2CC2)CC1 | 2 | 0 | / | / | / | / | /
c1cc(-c2cnc3cccnn23)c2cccnc2c1 | -1 | 0 | i | 18* | -262 | 18* | 22*
CC(C)CCNC(=O)c1cc(-c2ccco2)nc2ccccc12 | / | / | i | 13* | i | -32 | -60
COc1cccc2[nH]c3c(N4CCCCC4)ncnc3c12 | / | / | -299 | 8 | -97 | / | /
COC(=O)C[C@@H]1CC[C@H]2[C@H](COc3ccc(NC(=O)Cc4cccs4)cc3C(=O)N2C)O1 | -2 | / | / | / | / | / | /
COc1ccc(-c2csc(NC(C)c3nc4cc(Cl)c(N5CCCCC5)cc4n3CCOCCO)n2)cc1 (stereo unspecified) | 3 | 0 | 15 | 0 | 2 | / | /
CC(C)C(=O)Nc1ccc(-c2nc3ncccc3o2)cc1 | 6 | 0 | i | 14* | -420 | 7 | 6.6*
CCCNC(=O)OC1CC2CC1[C@H]1CCCCN1C2=O (stereo partly specified) | 10 | 0 | -5 | 45* | -4 | 1 | 0
CC(=O)N(c1ccccc1)c1nnc(-c2cnc(C)cn2)s1 | 6 | 0 | -12 | 0 | -4 | / | /
CCOc1ccc2nc(N3CCOCC3)nc(C)c2c1 | / | / | i | 21* | -276 | -21 | -32
COc1ccc(CCNC(=O)c2cc(-c3cc(Cl)ccc3O)n[nH]2)cc1OC | -3 | 0 | 9 | 0 | -2 | / | /
CNC[C@H]1Oc2ccc(N(C)C)cc2C(=O)N(C)C[C@H]1C | -1 | / | / | / | / | / | /
Cc1ccc(NC(=S)NCCc2ccc(F)cc2)c(C)c1 | / | / | -3 | -1 | -2 | / | /
COCC#Cc1cnc2c(c1)C(=O)N([C@H](C)CO)C[C@@H](C)[C@H](CN(C)C(=O)c1cccnc1)O2 | 5 | 0 | / | / | / | / | /
CCN(CC(=O)NC(C)(C)C)C(=O)CN1c2cccc3cccc(c23)S1(=O)=O | 5 | 0 | -232 | 15* | -79 | 0 | 2
COc1ccc([Si](C)(C)[C@H]2[C@H](CCn3cc(CCO)nn3)O[C@@]3(C(=O)N(C)c4c(Br)cc(C)cc43)[C@@H]2C)cc1 | / | -1 | / | / | / | / | /

From PubChem BioAssay
